Compound activity from PubChem BioAssay.
Vaccinia Venus – vaccinia inhibition (Venus reporter). Vaccinia virus Venus reporter expression, fluorescence. Potency, µM (series often up to 36.5 µM), without a hit: at the highest dose activity change, negative = inhibition, usual class: inhibitors. 330,000 compounds, 0.46% hits; calls by dose curve; tested in A549 cells; further: potency means the concentration at half of the fitted maximal effect; on the % scale 0 is the no-effect control and ±100 the full control effect; nearly all actives have a fitted effect of over 30% in size
VACV mCherry inh – vaccinia inhibition (mCherry reporter); Potency, µM (doses to about 36.5 µM), for inactives: at the top dose activity change, negative = inhibition, actives largely listed as inhibitors; Vaccinia virus mCherry reporter infection, fluorescence; 310,000 compounds, 0.63% hits; AID 720579; calls by dose curve; tested in A549 cells; further: potency means the concentration at half of the fitted maximal effect; on the % scale 0 is the no-effect control and ±100 the full control effect; nearly all actives have a fitted effect of over 35% in size
LASV entry inh – Lassa virus entry inhibition; Lassa virus pseudotype entry inhibition, cell reporter; Potency, µM (doses to about 37.9 µM), without a hit: at the highest dose activity change, negative = inhibition, hits mostly inhibitors; 300,000 compounds, 1.2% hits; AID 540256; calls by dose curve; tested in HEK293 cells; further: potency means the concentration at half of the fitted maximal effect; on the % scale 0 is the no-effect control and ±100 the full control effect; nearly all actives have a fitted effect of over 50% in size
Shiga toxin inh – Shiga toxin inhibition; Vero cells, Shiga toxin protein synthesis inhibition reporter; inhibition, % at 38.7 µM; 290,000 compounds, 9.2% hits; AID 2315; in the data active means inhibition mostly above about 28%, no sharp cut-off; inactive means mostly below about 43%; further: 0% is about no effect
Marburg entry inh – blocks Marburg virus binding to or entry into cells. Marburg virus pseudotyped entry inhibition, cell reporter. Potency, µM (doses to about 37.8 µM), for inactives: at the top dose activity change, negative = inhibition, hits mostly inhibitors. 300,000 compounds, 1.8% hits; calls by dose curve; tested in HEK293 cells; further: potency means the concentration at half of the fitted maximal effect; on the % scale 0 is the no-effect control and ±100 the full control effect
CHX counter – affects cycloheximide protein synthesis inhibition readout, counter-screen; AID 2314; 300,000 compounds, 12% hits; max response, %; cell reporter, cycloheximide protein synthesis inhibition counterscreen; in the data active means max response mostly above about 13%, no sharp cut-off; inactive means mostly below about 14%; further: read at 38.3 µM for the half of the compounds with a filed dose; 0% is about no effect
* marks the source's active call; other numbers are inactive results; i = inactive; ? = inconclusive; . = no result given; [ ] = another dose, or the depositor's remark. The entries come from a sample that favours hits as a whole.

SMILES	Vaccinia Venus	VACV mCherry inh	LASV entry inh	Shiga toxin inh	Marburg entry inh	CHX counter
Nc1ccc(-c2nc3c(Cl)cc(N)cc3[nH]2)cc1	-13%	-10%	11µM*	-20	?	-8
CN(C)S(=O)(=O)c1ccc(C(=O)NCCc2ccco2)cc1	-8%	i	23%	63*	3%	25*
COc1cccc(-n2c(SCc3cccc(C)c3)nc3c([nH]c4ccccc43)c2=O)c1	-11%	-7%	?	.	.	.
Cn1c(SCC(=O)c2ccc(F)cc2)nnc1-c1cnccn1	.	.	5%	44	?	32
CCOc1ccc(NC(=S)NCc2nc3ccccc3[nH]2)cc1	.	.	8%	23	-7%	13
COc1ccc(N(Cc2cccs2)C(=O)c2ccccc2C)cc1	-21%	-22%	-11%[46.1 µM]	.	?	.
Cc1ccc(-n2nnnc2SCC(=O)c2cc(C)n(-c3cc(C)on3)c2C)cc1	-9%	i	12µM*	-11	1%	-4
Cc1nn2c(COc3ccc(NC(=O)c4ccccc4Cl)cc3)nnc2c2ccccc12	-30%	i	?	22	7.1µM*	10
O=C(Nc1cccc(Cl)c1N1CCCC1)c1ccc(Br)o1	.	.	-11%	2	-7%	-1
O=C(c1ccc2ccccc2c1)N1CCc2ccccc21	-12%	7%	2%	48	0%[46.1 µM]	37*
Cc1cc(NC(=O)CN2CC(C)OC(C)C2)n(-c2nc3ccccc3s2)n1 (centres undefined)	-4%	-14%	-9%	-8	18%	-7
Cc1ccc(-c2cc(C(=O)N/N=C/c3ccco3)n[nH]2)s1	-5%	i	-2%	10	-3%	23*
CCOc1ccc(-c2nnc(NC(=O)Cc3cc(OC)c(OC)c(OC)c3)o2)cc1	.	.	.	73*	.	18*
O=C(c1ccco1)N1CCN(C(=O)c2ccc(COc3ccc4c(c3)CCC4)o2)CC1	?	-16%	14µM*	-3	?	1
O=C(COC(=O)c1ccc[nH]c1=O)NCCc1ccc(F)cc1	-6%	-4%	22%	1	-5%[46.1 µM]	13
CC(C)OCCCNC(=O)CCCn1c(=O)[nH]c2ccsc2c1=O	-3%	-13%	5%[46.1 µM]	.	19%[46.1 µM]	.
Cc1cc(C)nc(SCC2COc3ccccc3O2)n1 (centres undefined)	-3%	.	22%	79*	1%	24
COc1ccc(CCNC(=O)c2noc3c2CCCC3)cc1OC	.	.	-1%	2	-2%	9.1*
Cc1ccc(-c2nnc(-c3cccnc3)o2)cc1	.	.	.	81*	.	36*
Cc1nnc2c(N3CCN(c4ccc(F)cc4)CC3)nc3ccc(C(=O)c4ccccc4)cc3n12	-1%	-10%	-3%[46.1 µM]	.	.	.
COc1ccc2nc3ccccc3nc2c1	14%	1%	.	69*	.	40*
CC(=O)c1ccc(-c2ccc3c4c(ccc3c2)OC(CNC(=O)C(C)N2CCOCC2)C4)s1 (centres undefined)	-18%	-17%	.	.	.	.
COc1ccc(C(=O)Nc2ccc3oc(-c4cccnc4)nc3c2)cc1	0%	-22%	5%[46.1 µM]	.	-22%[46.1 µM]	.
O=C(NCCC1=CCCCC1)C1COc2ccccc2O1 (centres undefined)	-26%	.	3%	54*	?	20*
COc1ccc(NC(=O)c2ccc3c(c2)OCO3)cc1[N+](=O)[O-]	-6%	-7%	18%	60*	-5%[46.1 µM]	31*
SMILES	Vaccinia Venus	VACV mCherry inh	LASV entry inh	Shiga toxin inh	Marburg entry inh	CHX counter
CCN(CC)C(=O)Oc1ccc2c(=O)c(-c3ccc(OC)cc3)coc2c1	-24%	?	-6%	83*	-2%	45*
c1ccc(-c2csc(NNC3=NCCCCC3)n2)cc1	-19%	-22%	-2%	39	?	39*
Cc1ccc(NC(=O)N2CCc3ccccc32)cc1C	-8%	i	?	98*	?	31*
CCOC(=O)CNC(=O)c1cnn2cccnc12	-16%	.	1%	51	14%[46.1 µM]	42*
CCCC(CCC)=NNC(=O)c1ccccc1F	-14%	-12%	?	17	?	19
COC(=O)C1c2ccccc2-c2ccccc21	-14%	-6%	3%	19	-6%[46.1 µM]	-1
Cc1nc2cc(NC(=O)c3ccc(N4C(=O)CCC4=O)cc3)ccc2s1	-3%	-15%	.	34	.	23
O=C(CSCc1ccco1)N1CCc2ccccc21	-3%	?	-26%[46.1 µM]	105*	7%[46.1 µM]	40*
